# Records with an inconclusive call do not appear. Active and inactive are the calls of the source. Unless noted, calls follow the shape of the dose curve; as a rule, active = well fitted curve in the direction sought with a large enough effect; inconclusive = small, poorly fitted or top-dose-only effect, or another doubt; inactive = no such curve, though single readings can be large; an effect the other way counts as inactive or inconclusive.
# Key:
# [1] = molecular target: Calcium and integrin-binding protein 1 (Homo sapiens) (UniProt Q99828); test: Confirmatory qHTS for Identification of Calcium Integrin Binding Protein 1 (CIB1) Competitor (AID 1508617); also: % is scaled to controls: 0 for no effect and ±100 for the full control effect; nearly all actives have a fitted effect of over 65% in size
# Procedure, shortened: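 Compounds at up to 114 uM final met 1 uM GST-tagged CIB1 for 15 min at room temperature (HEPES pH 7.4, 5 mM CaCl2). FITC-labelled alphaIIb peptide, 100 nM, added; polarization read after 15 min more.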
# [2] = molecular target: Furin (Homo sapiens) (UniProt P09958); test: Furin counterscreen qHTS for Zika virus inhibitors (AID 1347149); also: potency is read from the fitted curve at half-maximal effect; nearly all actives have a fitted effect of over 70% in size
# Procedure, shortened: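 Fluorogenic cleavage of BOC-RVRR-AMC (2 microM final, Km ~15 µM) was monitored (ex 340, em 450 nm) at 37C after 15 min RT preincubation of 5 nM furin with compounds in HEPES pH 7.0 buffer with CaCl2 and Triton X-100. Percent inhibition was fitted to a 4-parameter Hill curve.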
# [3] = tested on: Zika virus NS2B-NS3 protease (unlinked complex); test: Confirmatory screen GU AMC qHTS for Zika virus inhibitors (AID 1347153);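 also: enzyme at 25 nM with substrate at 10 µM below its Km of 18.3 µM; potency is read from the fitted curve at half-maximal effect; nearly all actives have a fitted effect of over 70% in size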
# Procedure, shortened: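 Compounds were preincubated 15 min at room temperature with 25 nM noncovalent NS2B-NS3 protease at pH 8.0; AMC substrate added at 10 microM and 15-min fluorescence gain (340/450 nm) converted to percent inhibition, fitted 4-parameter.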
# [4] = Confirmatory screen GU Rhodamine qHTS for Zika virus inhibitors qHTS (AID 1347157); also: potency is read from the fitted curve at half-maximal effect; nearly all actives have a fitted effect of over 70% in size
# Procedure, shortened: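 Unlinked NS2B/NS3, 25 nM; Rhod110 peptide, 1.5 microM; compounds, up to 114 microM. Reaction run 15 min at RT in 10 mM Tris-HCl pH 8.0, 0.01% Tween 20; kinetic fluorescence change fitted with a 4-parameter Hill model.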
# [5] = Confirmatory screen NINDS Rhodamine qHTS for Zika virus inhibitors (AID 1347161); also: potency is read from the fitted curve at half-maximal effect; nearly all actives have a fitted effect of over 60% in size
# Procedure, shortened: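 Purified NS2B-NS3 protease with the NS2B hydrophilic domain joined by a flexible linker (25 nM) in 10 mM Tris-HCl pH 8.0, 0.01% Tween 20, preincubated 15 min at RT with compound; Rhodamine110 peptide substrate 1.5 µM; fluorescence change over 15 min; 4-parameter Hill fit.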
# [6] = tested on: Zika virus NS2B-NS3 protease (linked construct); test: 384 well plate NINDS Rhodamine confirmatory qHTS for Zika virus inhibitors (AID 1347164); also: potency is read from the fitted curve at half-maximal effect; nearly all actives have a fitted effect of over 65% in size
# Procedure, shortened: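 Cleavage of Ac-LKRR-Rhodamine 110 (10 microM final) by linked protease (final 5, 30 or 60 nM) was followed as fluorescence at 485/538 nm after 25 min, room temperature, dark. Compounds preincubated ~15 min.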
# [7] = Vero cells viability qHTS for Zika virus inhibitors (AID 1347167); also: % is scaled to controls: 0 for no effect and ±100 for the full control effect
# Procedure, shortened: (§1)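 Counter-screen for cytotoxicity of hits from NS2B-NS3 protease qHTS. Overnight-attached cells (2.5 x 10^5 cells/mL, DMEM/4% FBS) were dosed in titration, incubated 24 to 48 hours, then assayed by CellTiter Glo.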
# [8] = HepG2 cells viability qHTS for Zika virus inhibitors (AID 1347168); also: % is scaled to controls: 0 for no effect and ±100 for the full control effect
# Procedure, shortened: as §1
# [9] = Tertiary RLuc qRT-PCR qHTS assay for Zika virus inhibitors (AID 1347169); also: potency is read from the fitted curve at half-maximal effect; nearly all actives have a fitted effect of over 55% in size
# Procedure, shortened: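 Inhibition of ZIKV-RLuc replication in Vero cells, read as Renilla luminescence 1-1.5 hrs after live-cell substrate addition, following 48-72 hrs infection at MOI 1-2 in presence of compound.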
# [10] = molecular target: alpha-glucosidase (Oryza sativa, rice) (UniProt Q653V4); test: Counterscreen for Glucocerebrosidase Inhibitors: qHTS Assay for Rice alpha-Glucosidase at pH 5.0 (AID 997);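 also: 0% = full activity with enzyme and -100% = basal without enzyme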
# Procedure, shortened: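 Rice alpha-glucosidase (4 nM final) with 400 uM 4-methylumbelliferyl-alpha-D-glucopyranoside in citrate buffer pH 5.0, 20 min at room temperature, stopped at pH 10; fluorescence 365/440 nm, compounds 0.7 nM–77 uM, AC50 from Hill fits.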
# [11] = Validation of Assay for Modulators of Lamin A Splicing (AID 1459; active = well fitted curve in the direction sought with a large enough effect in the signal ratio; the % refers to the signal ratio;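 also: cells exposed to compound for two days before reading; 0% is about no effect; ratio rise marks activators and ratio drop marks inhibitors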)
# Procedure, shortened: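 Dual-reporter HeLa S3 line (lamin A-EGFP minigene, DsRed2) treated with compounds 48 hrs, 0.5% DMSO final. Endpoint: EGFP/DsRed2 total intensity ratio from laser-scanning microplate cytometry.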
# [12] = molecular target: DNA repair nuclease/redox regulator APEX1 (Homo sapiens) (UniProt P27695); test: qHTS Validation Assay for Inhibitors of the Human Apurinic/apyrimidinic Endonuclease 1 (APE1) (AID 1705;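 also: TAMRA fluorescence gain over two minutes as APE1 cuts a quenched THF abasic duplex; % is scaled to controls: 0 for no effect and ±100 for the full control effect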)
# Procedure, shortened: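 Substrate: 50 nM final fluorophore/quencher THF-abasic duplex. Enzyme preincubated with compounds 15 min, RT. Progress derived from fluorescence difference, third minus first kinetic read.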
# [13] = qHTS for differential inhibitors of proliferation of Plasmodium falciparum line 7G8 (AID 1815);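 also: potency is read from the fitted curve at half-maximal effect; parasite growth measured after three days of incubation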
# [14] = qHTS for differential inhibitors of proliferation of Plasmodium falciparum line D10 (AID 1877);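 also: parasites grown with compound for 72 h before DNA staining; plate controls were vehicle wells for no effect and reference inhibitor wells for full effect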
# [15] = molecular target: Rap guanine nucleotide exchange factor 3 (Homo sapiens) (UniProt O95398); test: Confirmatory qHTS for agonist of cAMP-regulated guanine nucleotide exchange factor 3 (EPAC1) (AID 1645881);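 also: EPAC1 catalysed release of BODIPY-GDP from Rap1B seen as fluorescence loss; 100% = effect of cAMP agonist control; nearly all actives have a fitted effect of over 75% in size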
# [16] = molecular target: Rap guanine nucleotide exchange factor 4 (Homo sapiens) (UniProt Q8WZA2); test: Confirmatory qHTS for agonist of cAMP-regulated guanine nucleotide exchange factor 4 (EPAC2) (AID 1645884);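 also: nucleotide exchange releases bodipy-GDP from Rap1 and this lowers its fluorescence; % is scaled to controls: 0 for no effect and ±100 for the full control effect; nearly all actives have a fitted effect of over 65% in size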
# [17] = qHTS profiling of the MIPE4 collection as inhibitors of Plasmodium falciparum (3D7) proliferation (AID 743344; call rule not given here;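 also: scaled between DMSO vehicle wells and 0.29 µM artemisinin as full inhibition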); details: P. falciparum 3D7 in erythrocytes, SYBR Green DNA fluorescence, 72 h; at 28.5 µM (top of the series)
# Procedure, shortened: (§2)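 Erythrocytes infected with P. falciparum (0.3% parasitemia, 2.5% hematocrit) incubated with compounds 72 h at 37 C, 5% CO2. Lysis with saponin/Triton buffer containing SYBR Green I, overnight at room temperature in the dark; DNA fluorescence (485/535 nm) normalised to 0.29 uM artemisinin and DMSO.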
# [18] = qHTS profiling of the MIPE4 collection as inhibitors of Plasmodium falciparum (DD2) proliferation (AID 743345; call rule not given here); details: P. falciparum Dd2 in erythrocytes, SYBR Green DNA, 72 h; at 28.5 µM (top of the series)
# Procedure, shortened: as §2
# [19] = qHTS profiling of the MIPE4 collection as inhibitors of Plasmodium falciparum (DD2) proliferation (Rep 2) (AID 743346; call rule not given here); details: P. falciparum Dd2 in erythrocytes, SYBR Green DNA, 72 h; at 28.5 µM (top of the series)
# Procedure, shortened: as §2
# [20] = qHTS profiling of the MIPE4 collection as inhibitors of Plasmodium falciparum (HB3) proliferation (AID 743347; call rule not given here;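 also: plate controls were DMSO vehicle wells for no effect and artemisinin wells for full effect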); details: P. falciparum HB3 in erythrocytes, SYBR Green DNA, 72 h; at 28.5 µM (top of the series)
# Procedure, shortened: as §2
# Rap guanine nucleotide exchange factor 4 (Homo sapiens), sequence (Q8WZA2 whole entry, looked up): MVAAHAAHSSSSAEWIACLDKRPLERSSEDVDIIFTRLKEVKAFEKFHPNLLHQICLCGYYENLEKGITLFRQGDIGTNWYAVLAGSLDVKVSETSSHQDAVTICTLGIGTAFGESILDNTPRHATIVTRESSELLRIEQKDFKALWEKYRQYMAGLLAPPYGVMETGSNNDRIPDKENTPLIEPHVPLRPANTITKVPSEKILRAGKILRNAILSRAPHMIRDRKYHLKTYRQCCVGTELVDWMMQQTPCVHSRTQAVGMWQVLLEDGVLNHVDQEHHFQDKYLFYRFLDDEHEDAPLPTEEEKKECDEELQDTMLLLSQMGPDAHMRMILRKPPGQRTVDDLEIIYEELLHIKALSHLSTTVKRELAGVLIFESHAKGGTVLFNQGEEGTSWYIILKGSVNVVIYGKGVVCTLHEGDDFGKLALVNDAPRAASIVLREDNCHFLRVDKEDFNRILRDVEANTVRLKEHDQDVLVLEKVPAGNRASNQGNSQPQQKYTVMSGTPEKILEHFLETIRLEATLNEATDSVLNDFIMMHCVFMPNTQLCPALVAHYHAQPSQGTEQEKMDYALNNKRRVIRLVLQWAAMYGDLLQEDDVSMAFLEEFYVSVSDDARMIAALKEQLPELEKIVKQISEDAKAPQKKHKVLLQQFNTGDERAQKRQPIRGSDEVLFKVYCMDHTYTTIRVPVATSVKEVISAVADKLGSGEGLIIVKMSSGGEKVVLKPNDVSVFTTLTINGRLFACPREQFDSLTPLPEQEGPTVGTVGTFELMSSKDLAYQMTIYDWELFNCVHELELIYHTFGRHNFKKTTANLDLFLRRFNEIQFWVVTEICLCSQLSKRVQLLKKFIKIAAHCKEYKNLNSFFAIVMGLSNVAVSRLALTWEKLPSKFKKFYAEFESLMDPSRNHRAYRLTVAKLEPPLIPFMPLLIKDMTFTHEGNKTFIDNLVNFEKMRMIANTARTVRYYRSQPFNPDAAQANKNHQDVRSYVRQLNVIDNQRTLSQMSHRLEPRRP
# Rap guanine nucleotide exchange factor 3 (Homo sapiens), sequence (O95398 whole entry, looked up): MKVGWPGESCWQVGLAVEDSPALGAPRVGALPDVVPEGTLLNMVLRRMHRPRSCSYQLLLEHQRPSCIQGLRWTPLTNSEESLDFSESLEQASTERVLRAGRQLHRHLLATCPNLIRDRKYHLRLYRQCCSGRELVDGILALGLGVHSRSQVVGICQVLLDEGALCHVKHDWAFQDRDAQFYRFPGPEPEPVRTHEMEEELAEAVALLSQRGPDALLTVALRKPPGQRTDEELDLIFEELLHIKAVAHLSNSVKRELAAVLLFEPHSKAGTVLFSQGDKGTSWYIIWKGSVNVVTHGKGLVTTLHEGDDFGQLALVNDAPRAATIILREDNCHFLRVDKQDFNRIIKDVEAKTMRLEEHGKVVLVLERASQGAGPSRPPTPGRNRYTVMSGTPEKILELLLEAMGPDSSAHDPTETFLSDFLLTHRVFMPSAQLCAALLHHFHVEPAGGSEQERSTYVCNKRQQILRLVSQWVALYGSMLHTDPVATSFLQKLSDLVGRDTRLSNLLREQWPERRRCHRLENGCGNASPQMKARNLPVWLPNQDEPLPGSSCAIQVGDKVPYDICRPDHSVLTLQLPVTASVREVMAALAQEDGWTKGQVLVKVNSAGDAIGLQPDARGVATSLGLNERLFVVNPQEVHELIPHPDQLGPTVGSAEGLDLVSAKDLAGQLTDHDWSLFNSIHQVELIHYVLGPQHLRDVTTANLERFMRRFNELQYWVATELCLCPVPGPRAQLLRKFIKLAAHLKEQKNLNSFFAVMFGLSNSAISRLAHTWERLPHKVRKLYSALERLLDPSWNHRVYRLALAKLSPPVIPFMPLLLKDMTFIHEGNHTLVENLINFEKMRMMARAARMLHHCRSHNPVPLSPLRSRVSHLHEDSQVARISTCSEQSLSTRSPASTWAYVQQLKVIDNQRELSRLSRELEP
# DNA repair nuclease/redox regulator APEX1 (Homo sapiens), sequence (P27695 whole entry, looked up): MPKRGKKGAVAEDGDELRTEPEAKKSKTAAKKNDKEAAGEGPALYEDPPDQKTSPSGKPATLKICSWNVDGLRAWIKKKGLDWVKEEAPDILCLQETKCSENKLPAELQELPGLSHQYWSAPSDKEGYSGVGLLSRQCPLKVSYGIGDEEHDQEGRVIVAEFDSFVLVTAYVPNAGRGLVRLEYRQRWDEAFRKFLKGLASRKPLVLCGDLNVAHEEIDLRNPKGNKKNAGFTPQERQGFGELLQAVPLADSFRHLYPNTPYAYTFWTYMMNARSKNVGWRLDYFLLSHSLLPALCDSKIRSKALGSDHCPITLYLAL
# Calcium and integrin-binding protein 1 (Homo sapiens), sequence (Q99828 whole entry, looked up): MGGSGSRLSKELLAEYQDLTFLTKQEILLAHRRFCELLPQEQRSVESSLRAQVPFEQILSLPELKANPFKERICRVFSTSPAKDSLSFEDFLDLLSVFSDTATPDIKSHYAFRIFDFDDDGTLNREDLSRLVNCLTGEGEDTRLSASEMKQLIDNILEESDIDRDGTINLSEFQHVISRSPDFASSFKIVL
# Furin (Homo sapiens), sequence (P09958 whole entry, looked up): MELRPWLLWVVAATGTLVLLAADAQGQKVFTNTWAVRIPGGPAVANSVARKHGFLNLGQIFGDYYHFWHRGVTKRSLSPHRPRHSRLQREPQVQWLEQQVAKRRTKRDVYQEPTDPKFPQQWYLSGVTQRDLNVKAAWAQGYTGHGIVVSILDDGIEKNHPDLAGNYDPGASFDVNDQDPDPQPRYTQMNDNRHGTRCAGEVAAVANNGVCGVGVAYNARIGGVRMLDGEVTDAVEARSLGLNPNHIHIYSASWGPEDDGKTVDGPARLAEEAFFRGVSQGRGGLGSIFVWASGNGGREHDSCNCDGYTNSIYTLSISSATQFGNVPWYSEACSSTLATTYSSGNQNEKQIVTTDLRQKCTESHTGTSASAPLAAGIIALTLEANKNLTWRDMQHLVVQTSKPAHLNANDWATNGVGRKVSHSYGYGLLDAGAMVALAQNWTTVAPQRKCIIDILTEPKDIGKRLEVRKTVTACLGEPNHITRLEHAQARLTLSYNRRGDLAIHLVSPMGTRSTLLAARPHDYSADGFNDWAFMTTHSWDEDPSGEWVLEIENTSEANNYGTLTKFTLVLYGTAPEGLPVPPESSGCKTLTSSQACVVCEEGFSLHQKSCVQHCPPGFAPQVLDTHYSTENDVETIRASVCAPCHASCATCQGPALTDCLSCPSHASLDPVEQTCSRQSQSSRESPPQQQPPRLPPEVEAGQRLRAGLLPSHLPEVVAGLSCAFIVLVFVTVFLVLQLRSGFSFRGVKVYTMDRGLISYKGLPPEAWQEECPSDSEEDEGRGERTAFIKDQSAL
structure (smiles),measurement,setting,value
CN(C)CCCCCCNC(=O)c1cccc(-c2cc(O)c3ncccc3c2)c1,outcome,[1],inactive
O=C(O)c1ccc(O)c2ncc(N3CCCN(CCc4cccc5ccccc45)CC3)cc12,Potency,[2],49.4 µM (active)
same,Potency,[3],49.4 µM (active)
same,Potency,[4],13.9 µM (active)
same,Potency,[5],13.9 µM (active)
same,Potency,[6],3.55 µM (active)
same,Potency,[7],inactive
same,Potency,[8],inactive
same,Potency,[9],6.58 µM (active)
CC(C)=CCC/C(C)=C/CC/C(C)=C/CSc1ccccc1C(=O)O,outcome,[10],inactive
same,outcome,[11],inactive
same,Potency,[12],inactive
same,Potency,[13],11.2 µM (active)
same,Potency,[14],inactive
CCC(=O)O[C@H]1CC[C@H]2[C@@H]3CCc4cc(O)ccc4[C@H]3CC[C@]12C,outcome,[15],inactive
same,outcome,[16],inactive
C#C[C@]1(OC(C)=O)CC[C@H]2[C@@H]3CCC4=CC(=O)CC[C@@H]4[C@H]3CC[C@@]21C,outcome,[15],inactive
same,outcome,[16],inactive
CC1(C)N=C(N)N=C(N)N1c1ccc(Cl)cc1,"parasite growth, % of DMSO control",[17],5.76%
same,"parasite growth remaining, % of DMSO control (lower = more inhibition)",[18],13.5%
same,"parasite growth, % of control (lower = inhibition)",[19],19.9%
same,"growth, % of control",[20],2.49%
O=C(O)c1ccc2c3c1cccc3c(=O)n1c3ccccc3nc21,"parasite growth, % of DMSO control",[17],91.8%
same,"parasite growth remaining, % of DMSO control (lower = more inhibition)",[18],97.7%
same,"parasite growth, % of control (lower = inhibition)",[19],85.8%
same,"growth, % of control",[20],60.1%
CN1CCN(CCC=C2c3ccccc3Sc3ccc(S(=O)(=O)N(C)C)cc32)CC1,outcome,[10],inactive
